In PubChem BioAssay AID588726 (The Scripps Research Institute Molecular Screening Center, 2011):
Among all 360,000 compounds or so, about 8,200 (2.3%) were called active. No stated cut-off is given here; in the data, active means inhibition above about 27%; inactive means the rest. The entries come from a sample that favours actives as a whole.

molecular target: Fructose-bisphosphate aldolase (Mycobacterium tuberculosis (strain ATCC 25618 / H37Rv)) (UniProt P9WQA3); test: Mtb FBA enzyme inhibitors, primary screen, biochemical, fluorescence, strain H37Rv (AID 588726);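 further: 0% = vehicle and 100% = reference inhibitor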; conditions: purified M. tuberculosis FBA, fluorescence read-out, at 1 µM, stronger effect = higher value
Sequence (P9WQA3 whole entry, looked up): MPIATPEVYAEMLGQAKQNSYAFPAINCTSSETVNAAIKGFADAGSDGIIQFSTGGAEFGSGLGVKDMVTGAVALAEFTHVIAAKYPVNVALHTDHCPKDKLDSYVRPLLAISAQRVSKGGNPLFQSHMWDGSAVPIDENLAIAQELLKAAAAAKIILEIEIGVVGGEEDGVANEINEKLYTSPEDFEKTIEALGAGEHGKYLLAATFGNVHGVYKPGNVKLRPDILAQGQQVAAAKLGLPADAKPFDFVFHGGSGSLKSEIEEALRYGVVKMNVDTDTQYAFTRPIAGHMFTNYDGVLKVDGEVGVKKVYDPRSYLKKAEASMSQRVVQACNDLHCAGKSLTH

Compound	inhibition
O=C(Cc1coc2ccc3ccccc3c12)NCc1cccs1	0.72% (inactive)
O=C(NCCCN1CCOCC1)c1ccccc1NS(=O)(=O)c1ccc(Br)cc1	0.43% (inactive)
Nc1nc2cc(Cl)ccc2n1N	1.5% (inactive)
C[n+]1ccc(C(=O)NCc2ccccc2)cc1	3.53% (inactive)
CC12CN3CCN(CC(C3)/C1=N\NC(=O)c1ccccc1N)C2	1.1% (inactive)
O=C(COC(=O)CCCN1C(=O)c2cccc3cccc(c23)C1=O)NC1CCS(=O)(=O)C1 (stereo unspecified)	45.1% (active)
CCc1ccccc1N1C(=O)C2C3CC(=O)C(c4ccccc43)C2C1=O (stereo unspecified)	1.36% (inactive)
Cc1ncoc1C(=O)N1CCCC(C(=O)c2ccc3c4c(cccc24)CC3)C1 (stereo unspecified)	17.8% (inactive)
O=C(NCCCN1CCOCC1)c1cnn2c(-c3ccccc3)cc(-c3ccccc3)nc12	34.3% (active)
Cc1ccc(Cc2c(-c3ccc(C)cc3)nc3c4ccccc4ccn23)cc1	4.37% (inactive)
Cn1c(CCNS(=O)(=O)c2ccc(F)cc2)nnc1SCc1cccnc1	-0.16% (inactive)
COC(=O)c1ccccc1NC(=O)CSc1ccccn1	1.02% (inactive)
CCOC(=O)c1cc2cc(C)ccc2[nH]1	31.8% (active)
CC1CCCN(S(=O)(=O)c2ccc(-c3ccc(=O)[nH]n3)o2)C1 (stereo unspecified)	3.28% (inactive)
CCOc1ccc(C2=CC(c3ccccc3)n3ncnc3N2)cc1 (stereo unspecified)	48.9% (active)
Cc1nc2ccc(NC(=S)N3CCC(C)CC3)cc2nc1C	5.9% (inactive)
Cn1c(=O)c2c(SCC(=O)NCC3CCCO3)nc(CC(C)(C)C)nc2n(C)c1=O (stereo unspecified)	-0.73% (inactive)
CCC(=O)Nc1cccc(C2=NOC3(C2)C[C@@H](C(N)=O)N(C(=O)c2cc([N+](=O)[O-])cc([N+](=O)[O-])c2C)C3)c1 (stereo partly specified)	-2.54% (inactive)
CCOCCCNC(=O)C(NC(=O)CNC(=O)c1ccccc1)c1ccc(OC)cc1 (stereo unspecified)	-0.07% (inactive)
O=C(Nn1c(-c2ccc(Cl)cc2)nc2ccccc2c1=O)c1cccnc1Cl	15% (inactive)
COc1ccccc1N1CCN(CC(=O)NCCc2ccc(S(N)(=O)=O)cc2)CC1	0.12% (inactive)
O=C(NCC(=O)N1CCN(c2ccccc2O)CC1)c1ccc2ccccc2c1	1.15% (inactive)
CCOCCCNC(=O)c1cc2c(=O)n3ccccc3nc2s1	184% (active)

Compound	inhibition
CCc1ccc(-c2cc(C(=O)NN3CCN(C)CC3)c3ccccc3n2)cc1	0.75% (inactive)
COc1cccc(NC(=O)CC(c2ccc(OC(C)C)cc2)c2ccccc2OC)c1 (stereo unspecified)	1.51% (inactive)
COCCCNC(=O)CCc1nc2cccnc2n1Cc1ccc(OC)cc1	-2.9% (inactive)
CC(C)NC(=O)Nc1cccc2c1O[C@H](CN(C)S(=O)(=O)c1cccs1)[C@@H](C)CN([C@H](C)CO)C2=O	4.46% (inactive)
Cc1nn2c(=O)cc(COC(=O)c3ccc(NC(=O)C(C)(C)C)cc3)nc2s1	-0.5% (inactive)
CNC(=O)c1ccc(CN(C)C(=O)c2cc(C3CC3)nc3c2cnn3C(C)C)cc1	-0.03% (inactive)
COCCNc1cc(-c2ccccc2)nc2cc(-c3cccc(F)c3)nn12	50.2% (active)
Nc1ccccc1C(=O)NC1CCCCNC1=O (stereo unspecified)	68.5% (active)
O=C(CN1CCOc2ccccc21)N1CCC(Cc2ccccc2)CC1	6.13% (inactive)
COc1ccc(-c2[nH]ncc2CN(C)Cc2cc(C)[nH]n2)c(F)c1	-3.53% (inactive)
Brc1cnc(N2CCCC2)nc1N1CCCCC1	4.23% (inactive)
COc1ccc(C)cc1N(CC(=O)N1CCCC1)S(=O)(=O)c1ccccc1	-1.91% (inactive)
O=C1c2ccccc2-c2ccccc2NC1O (stereo unspecified)	-1.24% (inactive)
COc1cccc(NC(=O)CN(C)C(=O)CSC(=S)N2CCCC2)c1	3.18% (inactive)
CCOC(=O)c1c(-c2ccccc2)oc2cc(Br)c(O)c(C=O)c12	-2.33% (inactive)
O=C(CC(n1cncn1)C(Cl)(Cl)Cl)c1ccc([N+](=O)[O-])cc1 (stereo unspecified)	5.32% (inactive)
CC(=O)Nc1cccc(-c2ccnc3c2CC(C)(C(=O)NCc2ccco2)O3)c1 (stereo unspecified)	-0.36% (inactive)
CCCC/C=C/c1cccc2nncn12	27.5% (active)
O=C(c1ccc(Cl)s1)N(Cc1nnc(-c2ccccc2Cl)o1)C1CC1	-1.65% (inactive)
CN(C)S(=O)(=O)c1ccc(N/C=C(\[N+](=O)[O-])S(=O)(=O)c2ccccc2)cc1	57.2% (active)
CC(=O)C1=C(O)C(=O)N(c2ccc(S(N)(=O)=O)cc2)C1c1ccccc1F (stereo unspecified)	12.8% (inactive)
Cc1cccn2c(=O)c3cc(C(=O)NC4CCCCC4)sc3nc12	9.42% (inactive)
O=C(NNC(=O)c1cc(-c2ccccc2Cl)nc2ccccc12)c1csc(N2CCOCC2)n1	1.04% (inactive)

Compound	inhibition
CN(C)Cc1c(O)ccc2c(=O)c(-c3ccccc3Cl)coc12	96.3% (active)
C=CCN1CN(S(=O)(=O)c2ccc(OC)cc2)c2nc3ccccc3nc21	6.64% (inactive)
COc1ccc(NC(=O)c2cc3nc(-c4ccccc4)cc(C)n3n2)cc1OC	1.45% (inactive)
CCN(CC)S(=O)(=O)c1ccc(NC(=O)c2cccnc2Cl)c(NC(=O)c2cccnc2Cl)c1	-0.1% (inactive)
CCOC(=O)c1cnc2sccn2c1=O	20.1% (inactive)
Cc1ccc(NC(=O)C(CC(=O)O)C2CCCO2)c(C)c1 (stereo unspecified)	2.55% (inactive)
O=C(Nc1nccs1)C1CCCN1S(=O)(=O)c1cccc2cccnc12 (stereo unspecified)	-1.37% (inactive)
Cc1nc(-c2ccccc2)sc1-c1nnc(C2CC2)o1	18.1% (inactive)
Cc1ccnc(NS(=O)(=O)c2ccc(NC(=O)c3oc4ccc(F)cc4c3C)cc2)n1	1.55% (inactive)
CC1CCN(S(=O)(=O)c2ccc3c(ccn3CC(=O)O)c2)CC1	-0.33% (inactive)
CC(C)=CCc1c(O)c(CC=C(C)C)c2occ(-c3ccc(O)cc3)c(=O)c2c1O	-0.11% (inactive)
CCC(=O)Nc1ccc2nn(-c3ccc(F)cc3)nc2c1	102% (active)
Cc1ccc(-c2cnc(C(O)c3cccc(C)c3C)[nH]2)cc1 (stereo unspecified)	-6.24% (inactive)
Cc1ccc(S(=O)(=O)N2C[C@@H](C)[C@]3(C2)[C@H](O)[C@H](OC(=O)NCc2ccccc2)C[C@H]2C(=O)N(c4ccccc4)C(=O)[C@H]23)cc1	67.2% (active)
COc1ccc(OC)c2[nH]c(=O)c(CCNC(=O)C(=O)c3c[nH]c4ccccc34)cc12	-5.42% (inactive)
CCc1c(C)nc2cc(C)[nH]n2c1=O	27.9% (active)
Cc1cc(OCC(=O)NCC(O)c2ccccc2)c2c(C)c(C)c(=O)oc2c1 (stereo unspecified)	66.1% (active)
CCOC(=O)Cc1cc(=O)[nH]c(=O)[nH]1	1.01% (inactive)
N#CCc1ccc(NC(=O)c2ccccc2C(=O)Nc2ccc(CC#N)cc2)cc1	1.02% (inactive)
CCN(CC)CCCNC(=O)c1cc(-c2cccc(Cl)c2)on1	0% (inactive)
Fc1ccc(COc2cccc(-c3n[nH]c(=S)o3)c2)cc1	29.4% (active)
CCCSc1nc(NCc2ccco2)c2c3c(sc2n1)COC(C)(CC)C3 (stereo unspecified)	2.94% (inactive)
CCCSc1nc2c(c(=O)n(C)c(=O)n2C)n1Cc1ccc(C)cc1	1.01% (inactive)

Compound	inhibition
O=C(NCc1ccccc1)c1onc(CSc2ccncc2)c1C(=O)NCc1ccccc1	0.92% (inactive)
O=C(O)C1CCC(CNS(=O)(=O)c2ccc(Br)cc2)CC1 (stereo unspecified)	0.74% (inactive)
CC(C)N1CCC(NC(=O)Nc2ccccc2)CC1	0% (inactive)
NS(=O)(=O)c1ccc(N2C(=O)C3C4CC(C(Br)C4Br)C3C2=O)cc1 (stereo unspecified)	2.97% (inactive)
COc1ccc2oc(=O)c(C(=O)NCc3ccccn3)cc2c1	82.7% (active)
Cc1cc(N=Nc2ccc3ccccc3c2)ccc1O	-3.13% (inactive)
COc1ccccc1N1CCN(S(=O)(=O)CCNC(=O)c2ccc(OC(C)C)cc2)CC1	-0.15% (inactive)
O=C(Oc1ccccc1)Oc1ccc2c(c1)oc(=O)c1ccccc12	8.31% (inactive)
O=C(O)/C=C/c1cn(-c2ccccc2)nc1-c1cccs1	57.3% (active)
O=[N+]([O-])c1ncc(Br)cc1Nc1ccccc1	-5.84% (inactive)
COc1cccc2[nH]c(C(=O)NCCc3ccccc3)cc12	33.2% (active)
CN(CC(=O)NCCc1ccccn1)S(=O)(=O)c1ccc(Cl)cc1	-1.58% (inactive)
CCSc1nc2sc3c(c2c(=O)n1-c1ccc(C)cc1)CCN(C)C3	0.45% (inactive)
CC1=C(C(=O)N(C(C)C)C(C)C)CC(CC(=O)NCCCCc2ccccc2)C(=O)N1CCC1=CCCCC1 (stereo unspecified)	-1.08% (inactive)
CCCc1nc2oc3c(OCC)ncnc3c2c2c1COC(C)(C)C2	-1.08% (inactive)
Cc1cc(Cl)ccc1N1C(=O)CC(SCCC(=O)O)C1=O (stereo unspecified)	5.32% (inactive)
Cc1ccc(-c2nc3ccccc3c(=O)n2-c2ccc(Br)cn2)cc1	27.5% (active)
Cc1ccc(S(=O)(=O)N(C)CC(=O)OCC(=O)N2CC(=O)Nc3ccccc32)cc1	0.54% (inactive)
CCOC(=O)N1CCC(NC(=O)Cn2cc3c(n2)CCCCC3)CC1	3.04% (inactive)
Cc1cc(C)cc(NC(=O)CSCc2cnn(-c3ccccc3)c2-n2cccc2)c1	-1.78% (inactive)
O=C(COc1cc2oc(=O)c3c(c2cc1Cl)CCC3)NCCCN1CCOCC1	6.36% (inactive)
Cc1ccc(C)c(NS(=O)(=O)c2cc(Br)cnc2N)c1	3.42% (inactive)
